# Data reported in publication PMC6212790, “How bacterial xenogeneic silencer rok distinguishes foreign from self DNA in its resident genome”.
# In all, about 33,000 sequences were measured (“e-score”: median about -0.037, highest 2% from about 0.34 on). What follows is part of a selection rich in the highest values, with near analogues and random picks from the rest.
# Target: T1, GST-Rok (full length) (Bacillus subtilis subsp. subtilis str. …, UniProt O34857 1-191)
# T1 sequence: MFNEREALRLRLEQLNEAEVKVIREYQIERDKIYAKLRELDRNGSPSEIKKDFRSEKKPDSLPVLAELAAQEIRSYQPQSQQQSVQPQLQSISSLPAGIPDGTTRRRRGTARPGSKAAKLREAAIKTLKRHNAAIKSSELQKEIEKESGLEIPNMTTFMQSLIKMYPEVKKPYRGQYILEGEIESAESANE
# Assay: protein binding microarray; Rok is a gene silencer of Bacillus subtilis; high values mean tight binding
# Conditions: protein: recombinant; tags: GST (pTH5325, pDEST15-Magic modified); dsDNA, one strand shown
# Procedure, shortened: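 Every oligonucleotide joins a 25-mer constant primer to a 35-mer variable part drawn from a de Bruijn sequence of order 10, so each non-palindromic 8-mer appears at least 32 times and each palindromic 8-mer 16 times. The preference for every 8-mer is reported as a unitless, rank-based enrichment score (E-score). This score spans 0.5 for the most favored 8-mer to −0.5 for the most disfavored.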
row,Sequence,binding signal
1,GGTATTTA,0.356 E-score
2,AACTAAAG,-0.0498 E-score
3,CTAGTTGA,0.226 E-score
4,AGCGGTAT,0.321 E-score
5,AGCAAAAG,-0.151 E-score
6,ACCTACCA,0.248 E-score
7,AGAGACAC,0.0712 E-score
8,AAGTAGTA,0.332 E-score
9,ACGCAGAG,-0.119 E-score
10,AACTACAC,0.335 E-score
11,ATAGCAGA,0.144 E-score
12,GATACAGA,-0.0115 E-score
13,CGGCATGA,-0.101 E-score
14,ATACTAAT,0.378 E-score
15,CCGATCCG,-0.19 E-score
16,AATAGATA,0.262 E-score
17,AGAGACTA,0.093 E-score
18,ATTATCTG,0.284 E-score
19,GGTAGAAC,0.374 E-score
20,AGTTAGAT,0.162 E-score
21,AGCTGCTC,-0.187 E-score
22,GGTTACTA,0.163 E-score
23,ACTAGTAG,0.426 E-score
24,AACTATAT,0.362 E-score
25,GTACAACA,0.0355 E-score

row,Sequence,binding signal
1,ATCTACTA,0.446 E-score
2,ACTAGAAA,0.344 E-score
3,CGATAGAC,0.0161 E-score
4,TGTCCAAA,0.0695 E-score
5,CTGGCAAA,-0.152 E-score
6,AATATCTG,0.268 E-score
7,CAGCGTGA,-0.12 E-score
8,GTTAATAA,0.303 E-score
9,GTAGAAAC,0.427 E-score
10,CTCAGTTC,-0.0174 E-score
11,CGTACTAC,0.339 E-score
12,ACTCCTAT,0.122 E-score
13,CTCTTCGC,0.197 E-score
14,ATAGTCTA,0.0771 E-score
15,AATATAGA,0.365 E-score
16,GAATAGGC,-0.173 E-score
17,CATAGCTA,0.306 E-score
18,ACCTTGGA,-0.145 E-score
19,CGTACAAA,0.194 E-score
20,TCAGGACA,-0.136 E-score
21,AAAACTCT,0.171 E-score
22,AGGAGTCC,-0.0508 E-score
23,AACATGTA,0.285 E-score
24,CAGTTCTC,0.00617 E-score
25,AATTATAG,0.381 E-score

row,Sequence,binding signal
1,AATATACT,0.395 E-score
2,ACCGGCAA,-0.0643 E-score
3,CATAGTAG,0.0836 E-score
4,ACATCTAC,0.272 E-score
5,ATATCCTA,0.36 E-score
6,ACGAAACC,-0.0947 E-score
7,AACTAGAA,0.395 E-score
8,GTATAGTA,0.316 E-score
9,ATACTAAG,0.175 E-score
10,CTATTATC,0.214 E-score
11,GCGATATA,0.342 E-score
12,CCGCGGCG,-0.19 E-score
13,CTAGTTAC,0.418 E-score
14,CCCATGTA,0.12 E-score
15,ATTTGGCC,-0.00123 E-score
16,ATCAGCAA,-0.0224 E-score
17,GTTACATA,0.212 E-score
18,AACACCGT,0.146 E-score
19,TCTACTAA,0.353 E-score
20,ACCTTGCG,-0.00332 E-score
21,GGAAACGA,-0.156 E-score
22,GTCTATCA,-0.00992 E-score
23,AGTATAAA,0.278 E-score
24,AGGTAGAT,0.359 E-score
25,ATAGATAC,0.331 E-score

row,Sequence,binding signal
1,AGTTGTGC,0.157 E-score
2,GCTAGTTA,0.337 E-score
3,CGTAAATC,0.0869 E-score
4,ACAAATAC,0.249 E-score
5,AATAGAGA,0.239 E-score
6,GCGGTATA,0.347 E-score
7,CTGTAGAC,0.117 E-score
8,GATACATC,0.186 E-score
9,AGATGTAC,0.315 E-score
10,GAAGCAAC,0.0226 E-score
11,ACTAGCGG,0.188 E-score
12,GCAGTCTA,0.0175 E-score
13,CGTGCCTA,-0.0621 E-score
14,CTGAGATA,0.0758 E-score
15,CTTCGCCA,-0.129 E-score
16,GGAAACAA,0.207 E-score
17,GATAGTGA,0.162 E-score
18,GCCGCATA,-0.186 E-score
19,AATATAAT,0.228 E-score
20,ATTGATTC,0.127 E-score
21,CTACCTAC,0.346 E-score
22,GTATCCTA,0.13 E-score
23,AGTAGAAT,0.42 E-score
24,AAACAGGA,0.00183 E-score
25,CATTTCGA,-0.0105 E-score

row,Sequence,binding signal
1,CTTTCTTC,-0.0764 E-score
2,GACTAGAA,0.15 E-score
3,TAATTCTA,0.345 E-score
4,GGAAGGTA,0.0109 E-score
5,TGATTCAA,-0.164 E-score
6,ATTAGAAA,0.233 E-score
7,AGTAATCG,0.0386 E-score
8,AGTGATAA,0.145 E-score
9,ATATTTAA,0.387 E-score
10,AAAGTACG,0.22 E-score
11,GCTCTACA,-0.114 E-score
12,TAGTATAA,0.404 E-score
13,CTAGAGAA,0.193 E-score
14,TAAATGTA,0.411 E-score
15,ACTATACT,0.26 E-score
16,AATTTAAG,0.18 E-score
17,ACATCGAT,0.166 E-score
18,ACTACTAA,0.386 E-score
19,CGTCACAA,-0.0647 E-score
20,ACGTTCTC,0.0202 E-score
21,AATGTAGT,0.363 E-score
22,GCTAGATA,0.342 E-score
23,GCAGACGC,-0.181 E-score
24,CTCTACAA,0.0924 E-score
25,AAAATAGC,0.179 E-score

row,Sequence,binding signal
1,TTATAAAA,0.236 E-score
2,AAAATACA,0.344 E-score
3,CATAGAAA,0.129 E-score
4,CGCAACTC,-0.103 E-score
5,ATCCCAAA,0.0535 E-score
6,GCGTATCA,0.0845 E-score
7,ATTGTTCA,0.126 E-score
8,ATAGTAAC,0.366 E-score
9,ACCTACCG,0.169 E-score
10,AGACTGAA,0.0238 E-score
11,CCTATATC,0.00873 E-score
12,CATAGTTA,0.244 E-score
13,TACTACAA,0.357 E-score
14,TGTTAACA,0.207 E-score
15,CTGGCAGA,-0.0653 E-score
16,AATAGAAA,0.371 E-score
17,ATGTAGAG,0.199 E-score
18,GATTTCTA,0.3 E-score
19,CGTGACCA,-0.0921 E-score
20,GTTGTATA,0.348 E-score
21,ATGCCGCA,-0.0383 E-score
22,AGCTACTG,0.294 E-score
23,GTACCTGA,0.102 E-score
24,CGAGTTTC,0.0534 E-score
25,AATAGATT,0.388 E-score

row,Sequence,binding signal
1,ACTTCGGA,-0.0792 E-score
2,ATTAGTAA,0.314 E-score
3,ACTTGATG,-0.00809 E-score
4,GTACATTA,0.262 E-score
5,AGTAGTAT,0.405 E-score
6,AACGGCTG,0.0377 E-score
7,GGCATCTA,-0.0204 E-score
8,AACCCAGG,-0.0972 E-score
9,CGCGGTAA,0.147 E-score
10,ACCGCCAC,-0.135 E-score
11,CCACTAGC,-0.055 E-score
12,GTCATATA,0.291 E-score
13,GAGTACTA,0.13 E-score
14,ACCTTCTC,-0.145 E-score
15,CAACTGAA,-0.0305 E-score
16,ACTATTAG,0.244 E-score
17,AAAACTAG,0.334 E-score
18,ATAATATG,0.232 E-score
19,ATATACAG,0.282 E-score
20,AAACATAT,0.316 E-score
21,AAAAAGTT,0.0934 E-score
22,CTGCTTTA,0.0813 E-score
23,CCAAATAG,-0.0889 E-score
